# Screens from PubChem BioAssay.
# 14-3-3 Bad PPI: inhibitors of 14-3-3 zeta/Bad binding, primary screen, biochemical, TR-FRET, bovine 14-3-3 zeta. AID 781, 2007. inhibition, % at 21.7 µM. TR-FRET 14-3-3zeta/Dy647-pBad peptide displacement, 1 h. 14-3-3 protein zeta/delta (Bos taurus), P63103. hit rate 0.71% among 220,000;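 active = inhibition above about 70%, limit read from the data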;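 note: 0% = full 14-3-3 plus peptide FRET controls and 100% = background without 14-3-3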
# Mcl1-Bid inh: Mcl-1/Bid binding inhibitors, primary screen, biochemical, TR-FRET, 1536-well; Induced myeloid leukemia cell differentiation protein Mcl-1 (Homo sapiens), Q07820; TR-FRET Mcl-1/Bid-Dy647 peptide binding; inhibition, % at 21.7 µM; hit rate 0.97% among 220,000;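 active = compounds that cut the binding signal by more than half at the single screening dose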;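 note: His-tagged Mcl-1 with europium anti-His antibody binding Bid BH3 peptide; 0% = Mcl-1 plus peptide wells and 100% = peptide-only wells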
# Calpain2 inh: inhibitors of pig calpain II, primary screen, biochemical, fluorogenic peptide substrate, 1536-well | purified calpain II, 30 min | inhibition, % at 16 µM | AID 1236, 2008 | hit rate 0.37% among 220,000;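 active = inhibition above about 50%, limit read from the data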
# Mcl1 Noxa PPI: Mcl-1/Noxa binding inhibitors, primary screen, biochemical, TR-FRET, 1536-well; Induced myeloid leukemia cell differentiation protein Mcl-1 (Homo sapiens), Q07820; TR-FRET Mcl-1/Noxa peptide binding, 2 h; inhibition, % at 21.7 µM; hit rate 1.5% among 220,000; AID 1022, 2008;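 active = compounds that cut the protein-peptide binding signal by more than 50% relative to plate controls in a single-dose test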;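 note: His-tagged Mcl-1 with rhodamine Noxa BH3 peptide and terbium anti-His antibody; 0% = Mcl-1 plus Noxa peptide wells and 100% = peptide-only wells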
# Mcl-1 Bim block: inhibitors of Bim peptide binding to Mcl-1, primary screen, biochemical, bead-based flow cytometry, multiplex | hit rate 0.1% among 190,000 | Induced myeloid leukemia cell differentiation protein Mcl-1 (Homo sapiens), Q07820 | inhibition, % at 10 µM | Bim peptide-Mcl-1 binding; in the data active = inhibition above about 40%;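 note: 0% = no compound tracer wells and 100% = peptide blocker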
# NCF1 inh: p47phox/p22phox peptide binding inhibitors, primary screen, biochemical, uHTS, NADPH oxidase regulatory subunit; fluorescence polarization, 2 h; hit rate 0.53% among 220,000; inhibition, % at 24.7 µM; Neutrophil cytosol factor 1 (Homo sapiens), P14598;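 active = inhibition above about 30%, limit read from the data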;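 note: 0% = p47phox with labelled peptide and 100% = labelled peptide alone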
# Target sequence (P14598 whole entry, looked up): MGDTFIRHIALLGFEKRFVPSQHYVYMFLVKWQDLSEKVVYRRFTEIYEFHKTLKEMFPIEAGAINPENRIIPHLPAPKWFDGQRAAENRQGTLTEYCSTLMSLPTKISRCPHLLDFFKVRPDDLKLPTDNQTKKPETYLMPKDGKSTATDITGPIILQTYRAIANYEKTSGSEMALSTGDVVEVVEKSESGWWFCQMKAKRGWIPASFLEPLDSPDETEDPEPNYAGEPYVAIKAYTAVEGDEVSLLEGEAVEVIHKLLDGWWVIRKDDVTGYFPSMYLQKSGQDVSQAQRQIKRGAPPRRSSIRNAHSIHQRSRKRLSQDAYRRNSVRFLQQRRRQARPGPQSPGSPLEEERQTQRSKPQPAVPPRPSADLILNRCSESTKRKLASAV
# Numbers without * were called inactive; . = no result given; ! = a repeat was not active; [ ] = remark or other dose. Sampled rows, rich in hits. Any-hit rate of the full collection: about 3.4%.
SMILES,14-3-3 Bad PPI,Mcl1-Bid inh,Calpain2 inh,Mcl1 Noxa PPI,Mcl-1 Bim block,NCF1 inh
CC(C)n1c(O)c(N=NC(=O)CNC(=O)CCc2ccccc2)c2ccccc21,-11,-4,66*,18,.,-63
Cc1cc(C)c(S(=O)(=O)CCC(C)C)c(=O)[nH]1,-10,-27,-17,3,5,2
Cc1cccc(NC(=O)C2C(C(=O)O)C3C=CC2C32CC2)c1C (stereo unspecified),-3,97*,-1,13,-4,-1
Cc1ccc(C)c(NC2=CC(=O)CC(C)(C)C2)c1C#N,76*,-2,0,1,0,10
CC1CCN(Cc2c(O)ccc3c(=O)c(-c4nc5ccccc5s4)c(N)oc23)CC1,0,5,-56,53*,3,-34
CN(C)c1ccc(C(=O)/C=C/c2ccc(Br)cc2)cc1,5,-61,16,20,82*,7
O=C(O)c1csc(-c2ccc(Cl)cc2)n1,-4,3,-4,18,0,65*
O=C1COc2ccc(N3C(=O)C=CC3=O)cc2N1,-1,-35,-37,57*,-3,-3
COc1cccc(C(=O)NC2CC3CCCC(C2)N3CC(=O)Nc2ccc(N(C)C)cc2)c1 (stereo unspecified),10,-45,-11,34,0,-4
O=C(N/N=C/c1ccco1)c1ccc(N2CCCC2=O)cc1,-5,93*,-7,8,-1,-5
O=C1/C(=C\c2ccc(O)cc2)SC(=S)N1/N=C/c1ccc(O)cc1,15,24,-43,79*,.,-130
COc1ccc2c(c1)OC1=C(C(=O)CCC1)C2C1=C(O)CCCC1=O (stereo unspecified),73*,-31,-6,6,-2,-1
O=C(COC(=O)c1ccc(Cl)nc1)Nc1ccccc1OC(F)F,7,-8,18,-2,0,-3
COc1cc2[nH]c(=O)c(C(=O)NCCCN3CCOCC3)c(O)c2cc1OC,-5,12,-111,68*,-3,10
NC(=O)c1sc2nc3c(c(-c4ccco4)c2c1N)CCC3,13,-26,-7,25,10,-13
CCn1nnc(NC(=O)c2cccc(-c3cc4ccccc4oc3=O)c2)n1,-6,-7,-146,-15,-1,-7
O=C(c1ccc2c(c1)OCO2)C1CCCN(C(=O)c2cnn(Cc3ccccc3)c2)C1 (stereo unspecified),-5,-25,-6,-4,-1,-2
S=C(NCC1CCCO1)N1CCN(Cc2ccccc2)CC1 (stereo unspecified),70*,-3,-27,22,1,-2
S=C(NCc1ccco1)N1CCN(c2ccccc2Cl)CC1,-6,-19,14,7,2,1
C[c-]1[c-](C)[c-](C)[c-](C)[c-]1C.[Fe].c1cc2nccc(N3CCCC3)[c-]2c1 (stereo unspecified),23,-107,-6,55*!,.,30*!
COc1ccc(-n2nnnc2SCC(=O)NCc2ccco2)cc1OC,-4,9,-59,23,-2,-2
O=C(COc1ccc2ccc(=O)oc2c1)c1ccccc1,25,21,-2,16,.,-7
CCCC(=O)NNc1c2ccccc2nc2ccccc12,-8,-24,-6,20,-3,-9
CCc1ccccc1NC(=S)NCC1CCN(c2ccc(OC)cc2)C1 (stereo unspecified),-4,-140,13,23,.,-6
CCOC(=O)CCNC(=O)N1CCCC(CNS(=O)(=O)c2cccs2)C1 (stereo unspecified),-3,-11,16,22,5,-6
Cc1cc([N+](=O)[O-])ccc1NC(=O)CSc1nccc(=O)[nH]1,-3,-34,-3,26,0,-13
O=C(N/N=C\c1cc([N+](=O)[O-])ccc1N1CCCC1)c1ccccn1,-8,-22,7,10,0,-4
